In PubChem BioAssay AID720597 (Broad Institute, 2013):
Entries with a potency or affinity are not part of this list. Calls of active or inactive are those of the source.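 The calls were made as follows: active = fitted half-maximal dose no more than twice the top valid tested dose, for compounds that lower signal; inconclusive = fit invalid, or curve flat with activity between -70 and -30; inactive = potency past limit, curve flat within ±30, or signal increasing.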

These compounds were tested against NAD-dependent protein deacylase sirtuin-5, mitochondrial (Homo sapiens) (UniProt Q9NXA8) (assay: SIRT5 deacylase inhibitors, dose response, biochemical, fluorescence imaging, cherry-pick, set 6 (AID 720597;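 also: lower AMC signal can also come from blocking the trypsin step; 0% = median of neutral control wells and -100% = median of positive control wells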)). Conditions: Purified SirT5, succinyl-peptide-AMC/trypsin fluorescence; series mostly up to 15 µM; activity change, negative = inhibition: at the top concentration.
Sequence of NAD-dependent protein deacylase sirtuin-5, mitochondrial (Homo sapiens) (Q9NXA8 whole entry, looked up): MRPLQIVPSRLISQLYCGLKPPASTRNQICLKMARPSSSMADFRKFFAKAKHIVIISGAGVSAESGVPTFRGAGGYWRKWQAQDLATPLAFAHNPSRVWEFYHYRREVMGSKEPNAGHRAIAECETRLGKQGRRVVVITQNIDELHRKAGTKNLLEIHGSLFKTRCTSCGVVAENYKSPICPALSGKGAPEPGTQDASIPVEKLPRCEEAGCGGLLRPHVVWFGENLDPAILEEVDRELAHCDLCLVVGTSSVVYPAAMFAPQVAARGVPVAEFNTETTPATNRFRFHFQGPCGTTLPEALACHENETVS

Activity change, negative = inhibition, inactive:
Cc1noc(C)c1NC(=O)N[C@@H]1C=C[C@@H](CC(=O)Nc2ccccc2)O[C@H]1CO 12.1%, COc1cccc(NC(=O)N2CC(=O)N3[C@H](CO)[C@H](c4ccc(C#CCC5CCCC5)cc4)[C@@H]3C2)c1 -10.9%, Cc1ccccc1-c1ccc([C@H]2[C@H](CO)N3CCCCN(S(=O)(=O)c4ccc(F)cc4)C[C@@H]23)cc1 -14.6%, Cc1ccc(S(=O)(=O)N(C)C[C@H]2OCCCC[C@@H](C)Oc3ccc(NS(=O)(=O)c4ccccc4)cc3C(=O)N([C@@H](C)CO)C[C@H]2C)cc1 -23.3%, COc1ccccc1S(=O)(=O)N(C)C[C@@H]1Oc2cc(C#CCC(C)C)ccc2S(=O)(=O)N([C@@H](C)CO)C[C@@H]1C 10%, CS(=O)(=O)N(CC(=O)NC1CCCC1)c1cccc(F)c1 1.17% [at 18 µM], O=C(N[C@H]1C=C[C@H](CC(=O)N2CCOCC2)O[C@H]1CO)c1ccccn1 7.46%, C[C@H]1CN([C@@H](C)CO)C(=O)c2cc(C#CCN(C)C)cnc2O[C@@H]1CN(C)Cc1ccncc1 -24.8%, COc1ccc(S(=O)(=O)Nc2ccc3c(c2)C(=O)N([C@H](C)CO)C[C@@H](C)[C@@H](CN(C)Cc2ccc(C(F)(F)F)cc2)OCCCC[C@@H](C)O3)cc1 -7.85%, C[C@H]1CN([C@@H](C)CO)C(=O)c2cc(NC(=O)CCCCCC(=O)Nc3ccccc3N)ccc2O[C@H]1CN(C)Cc1ccc(Cl)c(Cl)c1 11.9% [at 12 µM], Cc1ccccc1S(=O)(=O)N(C)C[C@H]1OCc2ccccc2-c2c(n(C)c3ccccc23)C(=O)N([C@@H](C)CO)C[C@@H]1C 2.1%, C[C@@H]1CN([C@H](C)CO)C(=O)c2cc(NC(=O)CCCCCC(=O)Nc3ccccc3N)ccc2O[C@@H]1CN(C)Cc1ccc(Cl)c(Cl)c1 1.64%, CO[C@@H](CN(C)Cc1ccc2c(c1)OCO2)[C@@H](C)CN(C(=O)Nc1ccc(F)cc1)[C@H](C)CO -0.984% [at 16 µM], C[C@@H]1CN([C@H](C)CO)S(=O)(=O)c2ccc(-c3cccc(F)c3)cc2O[C@@H]1CN(C)S(=O)(=O)c1ccc(F)cc1 -13.2%, Cc1ccc(S(=O)(=O)N[C@@H]2CC[C@@H](CC(=O)N3CCN(c4ccccc4)CC3)O[C@@H]2CO)cc1 -8.28%, CO[C@H](CN(C)C(=O)c1ccc2c(c1)OCO2)[C@H](C)CN([C@H](C)CO)S(=O)(=O)c1ccccc1 -23.5%, CC(=O)NC[C@@H]1[C@@H](c2ccc(-c3ccccc3F)cc2)[C@@H](CO)N1CCC(F)(F)F -11.8%, C[C@H]1CCCCO[C@H](CN(C)S(=O)(=O)c2ccc(Cl)cc2)[C@@H](C)CN([C@@H](C)CO)C(=O)c2cc(NS(=O)(=O)c3ccccc3)ccc2O1 -14.3%, CN(C)Cc1cn(CC[C@@H]2CC[C@H](N)[C@H](CO)O2)nn1 -7.3%, C[C@H](CO)N1C[C@H](C)[C@@H](CN(C)S(=O)(=O)c2ccccc2)Oc2ccc(NC(=O)Nc3ccc(C(F)(F)F)cc3)cc2CC1=O -26.9%, C[C@@H]1CN([C@H](C)CO)S(=O)(=O)c2ccc(C#Cc3cccc(F)c3)cc2O[C@@H]1CN(C)S(=O)(=O)c1ccccc1F 40.1%, C[C@H]1CN([C@@H](C)CO)S(=O)(=O)c2ccc(C#Cc3ccc(F)cc3)cc2O[C@H]1CN(C)S(=O)(=O)c1ccc(F)cc1 -20%, O=C(CCN1CCCCC1)N[C@H]1CC[C@@H](CC(=O)N2CCC(Cc3ccccc3)CC2)O[C@@H]1CO -14.1%, CN(C)C(=O)c1cccc(-c2ccc([C@H]3[C@@H](CO)N4CCCCN(S(C)(=O)=O)C[C@@H]34)cc2)c1 9.06%, COc1ccc(CN(C)C[C@@H]2Oc3ccc(NC(=O)CCC(F)(F)F)cc3C(=O)N([C@H](C)CO)C[C@H]2C)cc1 0.69%, COc1ccc(S(=O)(=O)N(C)C[C@H]2Oc3cc(C#CC4CCCC4)ccc3S(=O)(=O)N([C@@H](C)CO)C[C@@H]2C)cc1 7.83%, COCCNC(=O)c1cc2c(c(-c3cccc(-c4cccc(F)c4)c3)n1)[C@@H](CCO)N([S@](=O)C(C)(C)C)C2 -11.9% [at 13.5 µM], C[C@@H]1CN([C@H](C)CO)C(=O)c2c(c3ccccc3n2C)-c2ccccc2CO[C@@H]1CN(C)Cc1cccc2c1OCCCO2 -2.67%, COc1ccc(NC(=O)Nc2ccc3c(c2)C(=O)N([C@H](C)CO)C[C@@H](C)[C@@H](CN(C)Cc2ccc(C(F)(F)F)cc2)O3)cc1 7.37%, COc1ccc(C#Cc2ccc([C@H]3[C@@H](CO)N4C(=O)CN(C(=O)c5cccnc5)C[C@H]34)cc2)cc1 15.7%, C[C@@H]1CN([C@H](C)CO)C(=O)c2cc(NS(=O)(=O)c3ccc(Cl)cc3)ccc2O[C@@H](C)CCCCO[C@@H]1CN(C)Cc1ccccc1 -26.9%, CC(C)C#Cc1ccc([C@@H]2[C@@H](CO)N3C(=O)CN(C(=O)c4ccc5c(c4)OCO5)C[C@H]23)cc1 -20.6%, C[C@@H]1CCCCO[C@@H](CN(C)C(=O)CCCN(C)C)[C@@H](C)CN([C@H](C)CO)C(=O)c2cc(NS(=O)(=O)c3ccccc3)ccc2O1 -10.3% [at 16 µM], C[C@H]1CN([C@@H](C)CO)C(=O)c2cc(NS(=O)(=O)c3ccccc3)ccc2O[C@@H]1CN(C)Cc1ccc(C(=O)Nc2ccccc2N)cc1 -9.69% [at 12 µM], COCC(=O)N1[C@H](C#N)[C@H](c2ccccc2-c2cccc(F)c2)[C@H]1CO 16%, CO[C@H]1CN(C)C(=O)c2ccc(NC(C)=O)cc2OC[C@H](C)N(Cc2nccs2)C[C@@H]1C 12.7%, O=C(CN1CCOCC1)NCC[C@H]1CC[C@@H](NS(=O)(=O)c2ccc(Cl)cc2)[C@@H](CO)O1 -11.2%, Cc1ccc(CN(C)C[C@@H]2OCc3cnnn3CCCC(=O)N([C@H](C)CO)C[C@@H]2C)cc1 2.7%, COc1ccc(C#Cc2ccc([C@H]3[C@H](CO)N4C(=O)CN(C(=O)c5cccnc5)C[C@@H]34)cc2)cc1 -11.8%, CN1c2ccc(-c3ccccc3)cc2[C@H]2[C@H](CCN2C(=O)Cc2ccccn2)[C@H]1CO -17.4%
